Our source for the growth values is PubChem BioAssay (NCI).

Compounds without any hit were thinned out: in the full panel of roughly 83,000, 20% have a hit.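 For each line, cells grew in 96-well plates with the test compound present at a single concentration for 48 hours.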 Values without a mark were called inactive. Calls of active or inactive are those of the source. Rule for the calls: active = growth percent below 10; inactive = the rest.

Among the test systems are NCI-H23 lung; NCI-H226 lung; NCI-H322M lung; HOP-62 NSCLC; NCI-H460 lung; HOP-92 NSCLC; NCI-H522 lung; A549/ATCC NSCLC; 786-0 renal; COLO 205 colon; DU-145 prostate; K-562 leukemia; MALME-3M melanoma; MDA-MB-231 breast; RXF 393 renal; SF-268 CNS; SF-295 CNS; SF-539 CNS; UACC-257 melanoma; M14 melanoma.
Common to all, as to assay: NCI-60 one-dose screen, 48 h (100 = growth as untreated, 0 = no growth, -100 = all killed)
What all share (conditions): 10 µM

In the case of `CC1Cc2ccccc2O1` (stereo not drawn), the growth in the assay on NCI-H23 lung is 98.6%; in the assay with NCI-H226 lung, 107%; with NCI-H322M lung, 131%; in the assay on HOP-62 NSCLC, 108%; in the assay on NCI-H460 lung, 109%; in the assay with HOP-92 NSCLC, 109%. Further, the growth in the assay with NCI-H522 lung was 114%; in the assay with A549/ATCC NSCLC it was 103%; in the assay on 786-0 renal, 109%; with COLO 205 colon it was 110%; with DU-145 prostate, 124%; in the assay on K-562 leukemia, 117%. Further, the growth in the assay with MALME-3M melanoma was 126%; in the assay with MDA-MB-231 breast, 115%; with RXF 393 renal, 118%; in the assay with SF-268 CNS, 113%; in the assay with SF-295 CNS, 104%; in the assay on SF-539 CNS, 100%. Also, the figures for the growth in the assay with UACC-257 melanoma and in the assay on M14 melanoma were 112% and 107%, respectively.

`CCOc1ccc(I)cc1`: the growth in the assay on NCI-H23 lung is 96.7%; with NCI-H226 lung it was 103%; in the assay with NCI-H322M lung, 120%; in the assay on HOP-62 NSCLC it was 107%; with NCI-H460 lung, 108%; in the assay on HOP-92 NSCLC it was 90.3%. Further, the growth was 105% in the assay with NCI-H522 lung; 104% in the assay on A549/ATCC NSCLC; 109% in the assay with 786-0 renal; 111% in the assay with COLO 205 colon; 105% in the assay with DU-145 prostate; 119% in the assay on K-562 leukemia. Moreover, the growth in the assay with MALME-3M melanoma is 108%; in the assay with MDA-MB-231 breast, 102%; in the assay on RXF 393 renal, 107%; with SF-268 CNS it was 96.4%; in the assay with SF-295 CNS, 113%; in the assay on SF-539 CNS, 97.8%. Further, the growth with UACC-257 melanoma was 104%.

As for `CC(=O)c1ccc(C)c(N)c1`, the growth with NCI-H23 lung is 81.5%; in the assay with NCI-H226 lung, 95.8%; in the assay on NCI-H322M lung it was 121%; with HOP-62 NSCLC, 99.6%; with NCI-H460 lung it was 111%; in the assay on HOP-92 NSCLC it was 92.9%. The growth with NCI-H522 lung was 99.9%; with A549/ATCC NSCLC, 92.8%; with 786-0 renal, 103%; in the assay with COLO 205 colon it was 110%; with DU-145 prostate it was 110%; with K-562 leukemia, 102%. The growth is 107% in the assay on MALME-3M melanoma; 115% with MDA-MB-231 breast; 111% with RXF 393 renal; 100% in the assay with SF-268 CNS; 101% in the assay with SF-295 CNS; 101% with SF-539 CNS. For the same molecule, the growth in the assay with UACC-257 melanoma is 102%; in the assay with M14 melanoma, 92.5%.

For the molecule `O=[N+]([O-])c1ccc(Sc2ccncn2)c([N+](=O)[O-])c1`, the growth in the assay on NCI-H23 lung was 60%; with NCI-H226 lung, 55.3%; with NCI-H322M lung, 106%; with HOP-62 NSCLC, 92.4%; in the assay with NCI-H460 lung it was 99.3%; in the assay on HOP-92 NSCLC it was 103%. Further, the growth with NCI-H522 lung was -62.2% (active); with A549/ATCC NSCLC, 122%; with 786-0 renal, 69.7%; with COLO 205 colon it was 27%; with DU-145 prostate, 85.4%; in the assay on K-562 leukemia it was 26.3%. Moreover, the growth was 86.6% in the assay with MALME-3M melanoma; 84.1% in the assay on MDA-MB-231 breast; 81.7% with RXF 393 renal; 89% with SF-268 CNS; 113% with SF-295 CNS; 22.9% with SF-539 CNS. Also, the growth in the assay on UACC-257 melanoma was 64.7%; in the assay on M14 melanoma, 8.79% (active).

With `CCCNC(=O)c1ccc(S(N)(=O)=O)cc1`, the growth was 118% with NCI-H23 lung; 108% with NCI-H226 lung; 121% in the assay with NCI-H322M lung; 82.8% with HOP-62 NSCLC; 108% in the assay with NCI-H460 lung; 88.9% in the assay with HOP-92 NSCLC. The growth with NCI-H522 lung is 115%; in the assay on A549/ATCC NSCLC, 112%; in the assay on 786-0 renal it was 75.4%; in the assay with COLO 205 colon it was 132%; with DU-145 prostate it was 109%; in the assay on K-562 leukemia, 107%. The growth in the assay with MALME-3M melanoma was 113%; in the assay on MDA-MB-231 breast it was 101%; with RXF 393 renal it was 107%; in the assay on SF-268 CNS it was 103%; with SF-295 CNS, 127%; in the assay on SF-539 CNS, 97.8%. Besides, the growth in the assay on UACC-257 melanoma was 110%.

As to `Cc1nc2c(ccc3ccccc32)s1`, the growth was 98% in the assay with NCI-H23 lung; 109% in the assay on NCI-H226 lung; 116% in the assay with NCI-H322M lung; 103% in the assay with HOP-62 NSCLC; 115% with NCI-H460 lung; 93.7% in the assay on HOP-92 NSCLC. In addition, the growth with NCI-H522 lung was 103%; in the assay with A549/ATCC NSCLC, 98.6%; with 786-0 renal, 101%; with COLO 205 colon it was 110%; in the assay on DU-145 prostate it was 123%; with K-562 leukemia, 115%. Besides, the growth was 110% in the assay with MALME-3M melanoma; 107% in the assay on MDA-MB-231 breast; 116% with RXF 393 renal; 116% in the assay with SF-268 CNS; 104% in the assay on SF-295 CNS; 100% in the assay with SF-539 CNS. Also, the growth in the assay on UACC-257 melanoma was 101%; with M14 melanoma, 98.5%.

Consider `COC1=CC(=O)c2nc(Cl)ccc2C1=O`, for which the growth in the assay with NCI-H23 lung is -15.2% (active); with NCI-H226 lung, 26.6%; in the assay with NCI-H322M lung it was 106%; in the assay with HOP-62 NSCLC it was 89.4%; in the assay on NCI-H460 lung, 115%; with HOP-92 NSCLC, -18.4% (active). The growth with NCI-H522 lung was -51.2% (active); with A549/ATCC NSCLC it was 98.3%; in the assay with 786-0 renal, 72.4%; with COLO 205 colon, 102%; in the assay on DU-145 prostate, 63%; in the assay with K-562 leukemia, 0.0099% (active). Moreover, the growth is 130% in the assay on MALME-3M melanoma; -25.5% (active) in the assay with MDA-MB-231 breast; -53.9% (active) in the assay on RXF 393 renal; 63.6% in the assay with SF-268 CNS; 115% in the assay with SF-295 CNS; 88.3% with SF-539 CNS. Also, the results for the growth in the assay with UACC-257 melanoma and in the assay on M14 melanoma were -30.9% (active) and -5.38% (active), respectively.

For the molecule `CCN(CC)c1ccc2nc3ccc(=[N+](CC)CC)cc-3oc2c1`, the growth was -46.2% (active) with NCI-H23 lung; -46.9% (active) in the assay on NCI-H226 lung; 10.7% with NCI-H322M lung; 1.25% (active) with HOP-62 NSCLC; 6.72% (active) in the assay with NCI-H460 lung; 15.7% with HOP-92 NSCLC. Besides, the growth is -29.6% (active) in the assay on NCI-H522 lung; 18.5% with A549/ATCC NSCLC; 34.9% in the assay with 786-0 renal; -69.9% (active) in the assay with COLO 205 colon; 37.6% with DU-145 prostate; 21% with K-562 leukemia. The growth with MALME-3M melanoma is -48.6% (active); in the assay with MDA-MB-231 breast, -12.1% (active); in the assay on RXF 393 renal, 53.1%; in the assay with SF-268 CNS it was 13.9%; in the assay with SF-295 CNS it was 1.09% (active); in the assay on SF-539 CNS, 21.2%. The growth in the assay on UACC-257 melanoma is -55.8% (active); with M14 melanoma, -34.1% (active).
